# GPR32 ag: qHTS for Agonists of Human Resolvin D1 Receptor DRV1; Probable G-protein coupled receptor 32 (Homo sapiens), O75388; CHO-K1 GPR32 beta-arrestin PathHunter luminescence, 90 min; zero percent set by DMSO-only wells; activation, % at 76.9 µM; hit rate 2.5% among 48,000; AID 1346428, 2018;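 active = activation of at least 60% and not above a set upper limit, about 1 call in 100 departs from these limits; inconclusive = activation of 40% to 60%, or above that upper limit; inactive = activation under 40%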
#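 Cells are plated overnight, treated with compounds in DMSO for 90 minutes at 37 °C, and developed with PathHunter detection reagent for 1 hour before luminescence is read; signal reflects beta-arrestin binding to GPR32 in engineered CHO-K1 cells.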
# GALK inhibitor: qHTS Assay for Inhibitors of Human Galactokinase (GALK): NCGC Sytravon Library Screen. 44,000 tested, under 10 active. Potency, µM (series often up to 57.5 µM), usual class: inhibitors. recombinant GALK, Kinase-Glo ATP luminescence, 1 h
# Target sequence (P51570 whole entry, looked up): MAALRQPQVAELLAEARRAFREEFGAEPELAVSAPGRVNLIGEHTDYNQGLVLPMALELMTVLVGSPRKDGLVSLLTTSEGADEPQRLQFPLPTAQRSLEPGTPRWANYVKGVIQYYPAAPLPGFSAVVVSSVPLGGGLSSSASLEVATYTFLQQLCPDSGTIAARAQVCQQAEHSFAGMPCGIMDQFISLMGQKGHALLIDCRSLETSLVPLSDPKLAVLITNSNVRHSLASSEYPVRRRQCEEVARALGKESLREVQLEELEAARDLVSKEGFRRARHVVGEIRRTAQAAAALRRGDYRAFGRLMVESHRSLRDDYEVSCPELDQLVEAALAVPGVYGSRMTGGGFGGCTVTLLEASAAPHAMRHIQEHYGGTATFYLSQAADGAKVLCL
#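 Compounds were pinned into ATP buffer, then GALK-galactose mix was added (final 5 nM enzyme, 35 uM ATP, 100 uM galactose, pH 8.0). After 1 h at room temperature, Kinase-Glo Plus was added and luminescence read.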
# B2AR arrestin ag: qHTS assay of beta-arrestin-biased ligands of beta2-adrenergic receptor: NCGC Sytravon Library Screen; HTLA Tango cells, beta-arrestin recruitment, luciferase luminescence, 18 h; 44,000 tested, under 10 active; Potency, µM (doses to about 46.1 µM), actives largely listed as activators
#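 Luminescence read-out: arrestin recruitment to recombinant beta2-AR releases tTA, inducing luciferase. Cells exposed 18 hr at 37 degrees C to up to 46 microM compound; %Activity from corrected signal, concentration-response curves classified by r2, magnitude and efficacy.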
# OvCa metastasis: Primary qHTS assay for Inhibitors of ovarian cancer metastasis using an organotypic tumor microenvironment (TME) model; SKOV3ip1-GFP adhesion/invasion on 3D omental model, fluorescence; Potency, µM (series often up to 45.8 µM), usual class: inhibitors; hit rate 0.1% among 46,000; AID 1963576, 2024; note: nearly all actives have a fitted effect of over 65% in size
#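 A 3D layer of primary human omental fibroblasts, mesothelial cells, fibronectin and collagen I, grown 48 hr, received SKOV3ip1-GFP cells in serum-free medium plus compounds at 0.36-46 umol/L. After 2 hr RT and 16 hr 37 C, fixed adherent GFP cells were counted; normalized to DMSO and tomatine.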
# PTAP-TSG101 blk: qHTS Validation Assay for Inhibitors of HIV-1 Budding by Blocking the Interaction of PTAP/TSG101: Sytravon Library Screen | Potency, µM (highest dose often 115 µM), actives largely listed as inhibitors | Fluorescence polarization, FITC-PTAP peptide/Tsg101, 20 min | 44,000 tested, under 10 active
#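 FITC-labeled PTAP peptide (50 nM final) binding to Tsg101 binding domain (10 uM final) read by fluorescence polarization after 20 min at r.t. in HEPES pH 7.5 buffer. Actives by CRC class, <25 µM.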
# NTMT1 inhibitor: Primary qHTS for Inhibitors of N-terminal methyltransferase 1 (NTMT1): MTaseGlo Assay; hit rate 2.5% among 59,000; N-terminal Xaa-Pro-Lys N-methyltransferase 1 (Homo sapiens), Q9BV86; Potency, µM (doses to about 114 µM), hits mostly inhibitors; NTMT1 MTase-Glo SAH luminescence, purified enzyme; note: nearly all actives have a fitted effect of over 65% in size
# Target sequence (Q9BV86 whole entry, looked up): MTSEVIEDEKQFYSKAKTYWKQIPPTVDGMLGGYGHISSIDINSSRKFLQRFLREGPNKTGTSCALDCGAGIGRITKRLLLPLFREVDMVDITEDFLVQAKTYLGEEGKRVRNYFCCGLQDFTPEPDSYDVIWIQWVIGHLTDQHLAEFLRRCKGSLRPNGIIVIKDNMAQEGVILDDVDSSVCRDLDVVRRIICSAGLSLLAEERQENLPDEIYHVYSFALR
# Numbers stand for hits; - = inactive; ? = inconclusive; . = not tested or not shown; ! = repeats disagree; [ ] = dose if it differs, or a comment. Compounds with a hit are over-represented: about 3.8% of the library has one in this group of screens. Unless noted, calls come from the whole dose curve; as a rule, active = well fitted curve in the direction sought with a large enough effect; inconclusive = small, poorly fitted or top-dose-only effect, or another doubt; inactive = no such curve, though single readings can be large; an effect the other way counts as inactive or inconclusive.
SMILES,GPR32 ag,GALK inhibitor,B2AR arrestin ag,OvCa metastasis,PTAP-TSG101 blk,NTMT1 inhibitor
CCOC(=O)C1CCN(S(=O)(=O)c2cc(-c3cc(C)no3)ccc2C)CC1,-,-,-,-,-,-
CCOc1ccc(C(=O)Nc2ccc(-c3nc4cc(C(C)C)ccc4o3)cc2)cc1Cl,84.0,-,-,-,-,-
Cc1oc(-c2ccc(Cl)cc2)nc1CN1CCCC(C(=O)NCc2ccccc2)C1 (stereo unspecified),106.4,-,-,-,-,?
Cc1nc(-c2cccc(F)c2)sc1CCNC(=O)c1ccc(F)c(F)c1,63,-,-,-,-,-
CCOc1cc(C(=O)Nc2ccc(NC(=O)c3cc4ccccc4o3)c(OC)c2)cc(OCC)c1OCC,105,-,-,?,-,-
COc1ccc2nc3n[nH]c(C)c3c(NCCOCCO)c2c1,.,.,.,.,.,20µM!
COc1ccc(-c2cc(C(C)=O)c(C)n2CCC(=O)Nc2cc(C)ccc2OC)cc1,-,-,-,-,-,-
O=C(CCNS(=O)(=O)c1ccc2c(c1)CCN2C(=O)C1CC1)Nc1ccc(F)cc1F,84.6,-,-,-,-,-
CCOC(=O)C(=O)CCCCCCl,-,.,.,.,.,-
Cc1ccc(NC(=O)Nc2ccc3snnc3c2)cc1C,65.6,-,-,-,-,-
CCOC(=O)C(Cc1ccccc1)NC(=O)Cn1nnc(-c2ccc(C)cc2)n1 (stereo unspecified),62,-,?,-,-,-
O=C(NCCCN1CCCCC1)c1cc(Sc2ccc(Cl)cc2)nc2ccccc12,-,-,-,-,-,89.1µM
CCOc1ccccc1CNCc1c(C(=O)O)n(Cc2ccc(F)cc2)c2cc(C)ccc12,-,-,-,-,-,-
CCc1oc2ccccc2c1C(=O)c1cc(I)c(O)c(I)c1,-,.,.,.,.,20µM
O=C(CCNS(=O)(=O)c1ccc(Br)s1)Nc1ccc(Br)cc1,89,-,-,-,-,-
Cc1cccc(NC(=O)Cn2c(=O)oc3cc(S(=O)(=O)NC4CCCC4)ccc32)c1,-,-,-,-,-,-
Cc1ccc(C)c(N2CCN(CCCNC(=O)c3ccc4nc(C(C)C)oc4c3)CC2)c1,-,-,-,-,-,-
Cc1cc(Br)ccc1NC(=O)c1ccc(NS(=O)(=O)c2c(C)noc2C)cc1,64,-,-,-,-,-
CCOC(=O)c1noc2ncn(CC(=O)Nc3cccc(Cl)c3)c(=O)c12,-,-,-,-,-,-
Cc1ccccc1Nc1nc(-c2cccc(Cl)c2)c2c(n1)-c1ccccc1OC2,-,-,-,-,-,-
O=C(Nc1nc(-c2ccccc2)cs1)c1ccncc1NS(=O)(=O)c1cccc2cccnc12,.,.,.,.,.,50µM
CC(C)=CC[C@@H](O)C1=CC(=O)c2c(O)ccc(O)c2C1=O,.,.,.,-,.,50.1µM!
CC(=O)[C@H]1CCC2C3CCC4=CC(=O)CC[C@]4(C)C3[C@H](O)C[C@@]21C (stereo partly specified),.,.,.,.,.,-
CCC(C(=O)NCCC(C)C)N(C(=O)Cn1nnc(-c2ccc(C)cc2)n1)c1cccc(O)c1 (stereo unspecified),-,-,-,-,-,?
CCOC(=O)N1CCc2c(sc3c2c(=O)n(-c2ccccc2C(F)(F)F)c(=O)n3Cc2ccccc2C)C1,-,-,-,-,-,-
SMILES,GPR32 ag,GALK inhibitor,B2AR arrestin ag,OvCa metastasis,PTAP-TSG101 blk,NTMT1 inhibitor
CCC(C(=O)NCCc1cc(OC)ccc1OC)n1nc(C)c2c(C)n(-c3ccccc3)nc2c1=O (stereo unspecified),-,-,-,-,-,-
Cc1ccc2nc3c(c(Nc4ccc(C)c(C)c4)c2c1)CCC3,101.0,-,-,-,-,-
Cc1ccc(N2CC(c3nnc(Cc4ccc(F)cc4)o3)CC2=O)cc1 (stereo unspecified),-,-,-,-,-,?
COc1ccc(S(=O)(=O)Cc2ccc(C(=O)NC3CCCCC3)o2)cc1,89,-,-,-,-,?
Cn1c(=O)cc(SCC(=O)NCc2ccc(F)cc2)c2cc(Cl)ccc21,-,-,-,-,-,-
COc1ccc(NC(=O)c2sc3nc4c(cc3c2N)CCCCCC4)cc1Cl,-,-,-,-,-,-
Cc1ccc(Cl)cc1NC(=O)CN1C(=O)COc2ccc(S(=O)(=O)N3CCCCCC3)cc21,-,-,-,-,-,?
O=C(Cn1ncc2c1-c1ccccc1OC2)N1CCN(c2ccccc2F)CC1,92,-,-,-,-,-
Cc1cc(C)cc(Nc2cc(-c3ccccc3)nc(C)n2)c1,?,-,-,-,-,-
CCOc1cccc(NC(=O)C2CC(=O)N(CC)C(=Nc3ccc(F)cc3)S2)c1 (stereo unspecified),81,-,-,-,-,-
COc1ccc(C2CC(=O)N3CN(C4CCCCC4)CSC3=C2C#N)cc1 (stereo unspecified),-,-,-,-,-,13µM
Cn1nc(C(=O)NCc2ccccc2)c2c1-c1ccccc1SC2,-,-,-,-,-,-
COc1cc2ncnc(Nc3cccc(O)c3)c2cc1OC,.,.,.,.,.,-
COc1ccccc1CNC(=O)CCc1c(C)nn(-c2ccc(N3CCCC3)nn2)c1C,-,-,-,-,-,.
CCC1CCCCN1S(=O)(=O)c1cc(C(=O)Nc2ccc(C)c(F)c2)ccc1F (stereo unspecified),-,-,-,-,-,-
COc1ccccc1OCC(=O)NC1CC(=O)N(c2ccc3c(c2)OCCO3)C1 (stereo unspecified),-,-,-,-,-,-
CC(=O)O[C@H]1CC[C@@]2(CI)C(=CC[C@@H]3[C@@H]2CC[C@]2(C)[C@@H]([C@H](C)CCCC(C)C)CC[C@@H]32)C1,.,.,.,.,.,-[12.6 µM]
COc1ccc(Nc2ncc(C(=O)Nc3ccc(F)cc3F)c3ccccc23)cc1,-,-,-,-,-,-
O=C1NC(=O)/C(=C\c2ccc(-c3ccc(F)cc3O)o2)S1,.,.,.,.,.,28µM
CCS(=O)(=O)c1oc(-c2ccc(F)cc2)nc1S(=O)(=O)c1ccccc1,-,-,-,-,-,-
